The values that follow come from article PMC11006913.

Changes are numbered by the printed parent chain.

Assay in all cases: PBM; 200 nM protein, PBS
Holding throughout (settings): dsDNA, one strand shown

Test [1] concerns the target T1, SIX6 (Homo sapiens, UniProt O95475 114-200, L167I).
T1 sequence: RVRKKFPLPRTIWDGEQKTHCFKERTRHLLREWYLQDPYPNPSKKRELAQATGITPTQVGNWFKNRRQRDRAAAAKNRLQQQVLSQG

Test [2] addresses T2, SIX6 (Homo sapiens, UniProt O95475 114-200, L143V).
T2 sequence: T1 sequence with L30V, I54L

Test [3] deals with T3, SIX6 (Homo sapiens, UniProt O95475 114-200, H141N).
T3 sequence: T1 sequence with H28N, I54L

Test [4] has as its target T4, SIX6 (Homo sapiens, UniProt O95475 114-200, T165P).
T4 sequence: T1 sequence with T52P, I54L

For test [5], the target named is T5, SIX6 (Homo sapiens, UniProt O95475 114-200, L167M).
T5 sequence: T1 sequence with I54M

Test [6] has as its target T6, SIX6 (Homo sapiens, UniProt O95475 114-200, L143M).
T6 sequence: T1 sequence with L30M, I54L

For test [7], the target named is T7, SIX6 (Homo sapiens, UniProt O95475 114-200, L143I).
T7 sequence: T1 sequence with L30I, I54L

In test [8] the target is T8, SIX6 (Homo sapiens, UniProt O95475 114-200, T165G).
T8 sequence: T1 sequence with T52G, I54L

For test [9], the target named is T9, SIX6 (Homo sapiens, UniProt O95475 114-200, T139Q).
T9 sequence: T1 sequence with T26Q, I54L

For test [10], the target named is T10, SIX6 (Homo sapiens, UniProt O95475 114-200, T165A).
T10 sequence: T1 sequence with T52A, I54L

Test [11] deals with T11, SIX6 (Homo sapiens, UniProt O95475 114-200, L167V).
T11 sequence: T1 sequence with I54V

Test [12] has as its target T12, SIX6 (Homo sapiens, UniProt O95475 114-200).
T12 sequence: T1 sequence with I54L

Test [13] concerns the target T13, SIX6 (Homo sapiens, UniProt O95475 114-200, T165I).
T13 sequence: T1 sequence with T52I, I54L

As to ACTGATAC, the binding signal in test [1] is 11.3 upbm affinity estimate (log intensity, higher = more binding, comparable within an allelic series); in test [2], 10.3 upbm affinity estimate (log intensity, higher = more binding, comparable within an allelic series); in test [3] it was 11.3 upbm affinity estimate (log intensity, higher = more binding, comparable within an allelic series); in test [4] it was 9.79 upbm affinity estimate (log intensity, higher = more binding, comparable within an allelic series); in test [5], 10.5 upbm affinity estimate (log intensity, higher = more binding, comparable within an allelic series); in test [6], 10.9 upbm affinity estimate (log intensity, higher = more binding, comparable within an allelic series). Further, the binding signal in test [7] was 10.4 upbm affinity estimate (log intensity, higher = more binding, comparable within an allelic series); in test [8], 11.3 upbm affinity estimate (log intensity, higher = more binding, comparable within an allelic series); in [9], 11.3 upbm affinity estimate (log intensity, higher = more binding, comparable within an allelic series); in [10], 11.2 upbm affinity estimate (log intensity, higher = more binding, comparable within an allelic series); in [11], 10.9 upbm affinity estimate (log intensity, higher = more binding, comparable within an allelic series); in test [12], 11 upbm affinity estimate (log intensity, higher = more binding, comparable within an allelic series). Further, in test [13], the binding signal was 11 upbm affinity estimate (log intensity, higher = more binding, comparable within an allelic series).

Consider GATATACC, for which the binding signal is 11.1 upbm affinity estimate (log intensity, higher = more binding, comparable within an allelic series) in test [1]; 10.4 upbm affinity estimate (log intensity, higher = more binding, comparable within an allelic series) in [2]; 11.2 upbm affinity estimate (log intensity, higher = more binding, comparable within an allelic series) in [3]; 9.81 upbm affinity estimate (log intensity, higher = more binding, comparable within an allelic series) in test [4]; 10.9 upbm affinity estimate (log intensity, higher = more binding, comparable within an allelic series) in [5]; 11 upbm affinity estimate (log intensity, higher = more binding, comparable within an allelic series) in test [6]. Besides, the binding signal was 10.5 upbm affinity estimate (log intensity, higher = more binding, comparable within an allelic series) in test [7]; 11.1 upbm affinity estimate (log intensity, higher = more binding, comparable within an allelic series) in test [8]; 11.2 upbm affinity estimate (log intensity, higher = more binding, comparable within an allelic series) in [9]; 11.1 upbm affinity estimate (log intensity, higher = more binding, comparable within an allelic series) in test [10]; 10.9 upbm affinity estimate (log intensity, higher = more binding, comparable within an allelic series) in test [11]; 11 upbm affinity estimate (log intensity, higher = more binding, comparable within an allelic series) in test [12]. Moreover, the binding signal in test [13] was 11.1 upbm affinity estimate (log intensity, higher = more binding, comparable within an allelic series).

Regarding GCAGCCGC, the binding signal is 8.93 upbm affinity estimate (log intensity, higher = more binding, comparable within an allelic series) in [1]; 8.9 upbm affinity estimate (log intensity, higher = more binding, comparable within an allelic series) in test [2]; 8.98 upbm affinity estimate (log intensity, higher = more binding, comparable within an allelic series) in [3]; 8.93 upbm affinity estimate (log intensity, higher = more binding, comparable within an allelic series) in test [4]; 9.02 upbm affinity estimate (log intensity, higher = more binding, comparable within an allelic series) in [5]; 8.94 upbm affinity estimate (log intensity, higher = more binding, comparable within an allelic series) in test [6]. For the same sequence, the binding signal in test [7] was 8.95 upbm affinity estimate (log intensity, higher = more binding, comparable within an allelic series); in test [8], 8.95 upbm affinity estimate (log intensity, higher = more binding, comparable within an allelic series); in [9] it was 9.01 upbm affinity estimate (log intensity, higher = more binding, comparable within an allelic series); in test [10], 9.01 upbm affinity estimate (log intensity, higher = more binding, comparable within an allelic series); in test [11] it was 8.97 upbm affinity estimate (log intensity, higher = more binding, comparable within an allelic series); in test [12] it was 8.98 upbm affinity estimate (log intensity, higher = more binding, comparable within an allelic series). Also, in test [13], the binding signal is 9.03 upbm affinity estimate (log intensity, higher = more binding, comparable within an allelic series).

Take GCTGTCCC: the binding signal in [1] was 8.84 upbm affinity estimate (log intensity, higher = more binding, comparable within an allelic series); in [2] it was 8.8 upbm affinity estimate (log intensity, higher = more binding, comparable within an allelic series); in test [3] it was 8.82 upbm affinity estimate (log intensity, higher = more binding, comparable within an allelic series); in test [4] it was 9.07 upbm affinity estimate (log intensity, higher = more binding, comparable within an allelic series); in [5] it was 8.79 upbm affinity estimate (log intensity, higher = more binding, comparable within an allelic series); in test [6], 8.89 upbm affinity estimate (log intensity, higher = more binding, comparable within an allelic series). For the same sequence, the binding signal in test [7] is 8.88 upbm affinity estimate (log intensity, higher = more binding, comparable within an allelic series); in test [8], 8.98 upbm affinity estimate (log intensity, higher = more binding, comparable within an allelic series); in test [9], 9.06 upbm affinity estimate (log intensity, higher = more binding, comparable within an allelic series); in test [10], 8.87 upbm affinity estimate (log intensity, higher = more binding, comparable within an allelic series); in [11] it was 9.03 upbm affinity estimate (log intensity, higher = more binding, comparable within an allelic series); in [12] it was 8.86 upbm affinity estimate (log intensity, higher = more binding, comparable within an allelic series). Moreover, the binding signal in [13] is 8.9 upbm affinity estimate (log intensity, higher = more binding, comparable within an allelic series).

Consider AGGCCCCG, for which the binding signal in test [1] is 8.89 upbm affinity estimate (log intensity, higher = more binding, comparable within an allelic series); in test [2], 8.82 upbm affinity estimate (log intensity, higher = more binding, comparable within an allelic series); in [3], 8.69 upbm affinity estimate (log intensity, higher = more binding, comparable within an allelic series); in test [4], 8.87 upbm affinity estimate (log intensity, higher = more binding, comparable within an allelic series); in test [5] it was 8.92 upbm affinity estimate (log intensity, higher = more binding, comparable within an allelic series); in test [6] it was 8.79 upbm affinity estimate (log intensity, higher = more binding, comparable within an allelic series). The binding signal was 8.8 upbm affinity estimate (log intensity, higher = more binding, comparable within an allelic series) in test [7]; 8.83 upbm affinity estimate (log intensity, higher = more binding, comparable within an allelic series) in [8]; 8.79 upbm affinity estimate (log intensity, higher = more binding, comparable within an allelic series) in [9]; 8.77 upbm affinity estimate (log intensity, higher = more binding, comparable within an allelic series) in test [10]; 8.67 upbm affinity estimate (log intensity, higher = more binding, comparable within an allelic series) in [11]; 8.75 upbm affinity estimate (log intensity, higher = more binding, comparable within an allelic series) in test [12]. Also, in test [13], the binding signal was 8.82 upbm affinity estimate (log intensity, higher = more binding, comparable within an allelic series).

Regarding CGCAAGCG, the binding signal in [1] is 8.99 upbm affinity estimate (log intensity, higher = more binding, comparable within an allelic series); in [2] it was 9.04 upbm affinity estimate (log intensity, higher = more binding, comparable within an allelic series); in test [3], 8.99 upbm affinity estimate (log intensity, higher = more binding, comparable within an allelic series); in test [4], 9.04 upbm affinity estimate (log intensity, higher = more binding, comparable within an allelic series); in test [5] it was 9.02 upbm affinity estimate (log intensity, higher = more binding, comparable within an allelic series); in test [6] it was 9.01 upbm affinity estimate (log intensity, higher = more binding, comparable within an allelic series). The binding signal in [7] was 9.04 upbm affinity estimate (log intensity, higher = more binding, comparable within an allelic series); in test [8], 8.96 upbm affinity estimate (log intensity, higher = more binding, comparable within an allelic series); in [9], 9.04 upbm affinity estimate (log intensity, higher = more binding, comparable within an allelic series); in [10] it was 8.95 upbm affinity estimate (log intensity, higher = more binding, comparable within an allelic series); in [11] it was 8.92 upbm affinity estimate (log intensity, higher = more binding, comparable within an allelic series); in test [12], 9.01 upbm affinity estimate (log intensity, higher = more binding, comparable within an allelic series). Besides, the binding signal in [13] is 8.97 upbm affinity estimate (log intensity, higher = more binding, comparable within an allelic series).
